Eleven substances from ChEMBL document CHEMBL1201862, “PubChem BioAssay data set” (2004) can be followed below.

Hit rate of the full screen: of about 57,000 […], about 4,900 (8.6%) were called active. Cut-off read from the data, not from the text of the source: active = GI50 up to about 1.1 µM and inactive = higher. The sample as a whole holds a higher share of actives than the screen did. Measured potencies and affinities stand elsewhere.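 Each compound was tested at five concentrations against cells in 96-well plates for 48 hours. At the GI50, growth is halved.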

The subject of this experiment is MOLT-4. The experiment in a line: NCI tumour cell line growth inhibition, 48 h.
As to “[Bis(aminomethyl)ethylmethylsilane]tetrachloroplatinum(IV), CHEMBL2146192”, the GI50 worked out at 531 nM.
For “[Bis(aminomethyl)dimethylsilane]tetrachloroplatinum(IV), CHEMBL2146190”, the GI50 was 1680 nM.
The substance “cis-Bis[[(trimethylsilyl)methyl]amino]tetrachloroplatinum(IV), CHEMBL2146191” displayed a GI50 of 2000 nM.
Substance “[Bis(aminomethyl)tetramethylenesilane]tetrachloropaltinum(IV), CHEMBL2146189” showed a GI50 of 824 nM.
For CISPLATIN, CHEMBL11359, the GI50 was 1430 nM.
“[Bis(aminomethyl)diethylsilane]tetrachloroplatinum(IV), CHEMBL2146203” registered a GI50 of 561 nM.
Next, “[Bis(aminomethyl)tetramethylenesilane]dichloropaltinum(II), CHEMBL2146205”: 2090 nM; “mu-(1,7-nanodiamine-N,N')bis-(cis-aminedichloroplatimum (II)), CHEMBL2146215”: 592 nM.
With “[Bis(aminomethyl)dimethylsilane]dichloroplatinum (II), CHEMBL2146201”, the GI50 came to 5000 nM.
Next, “[Bis(aminomethyl)pentamethylenesilane]dichloropaltinum(II), CHEMBL2146202”: 325 nM.
Next, “[Bis(aminomethyl)pentamethylenesilane]tetrachloropaltinum(IV), CHEMBL2146204”: 505 nM.
